Measurements from the supplement of paper PMC10849652.
The full data set covers some 8,800 targets. This sample favours those with a hit. About 0.5% of all pairs of compound and target were hits. Values without a mark were called inactive.

How the values were obtained:
Experiment in all cases: log2 fold change, soluble protein after heating vs DMSO (PISA); higher = thermal stabilisation; K562 lysate, 10 uM; active = over 0.2 and 3.5 SD of the protein, either way, in both replicates (recomputed)
[1] = compound: Cc1cn(-c2cc(NC(=O)c3ccc(C)c(Nc4nccc(-c5cccnc5)n4)c3)cc(C(F)(F)F)c2)cn1 [nilotinib]
Procedure, shortened: (§1)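 The values are log-two fold changes in thermal stability compared with solvent controls and come from duplicates. They were obtained by TMTpro 16plex LC-MS/MS, with channel sums equalised, on the supernatant after 21,000xg for 90 min. That supernatant came from crude K562 extract at 1 mg/mL protein treated with 10 μM compound for 30 min, heated for 3 min across 48°C-58°C, pooled and brought to 0.5% NP-40 at 4°C.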

[2] = compound: Cc1nc(Nc2n[nH]c3c2CN(C(=O)N[C@H](CN(C)C)c2ccccc2)C3(C)C)c2sccc2n1
Procedure, shortened: as §1

[3] = compound: Cc1nc(Nc2ncc(C(=O)Nc3c(C)cccc3Cl)s2)cc(N2CCN(CCO)CC2)n1 [dasatinib]
Procedure, shortened: as §1

[4] = compound: Cc1ncc(-c2ccnc(Nc3ccc(S(C)(=O)=O)cc3)n2)n1C(C)C
Procedure, shortened: as §1

[5] = compound: Cn1cc(-c2ccc3c(c2)CCN3C(=O)Cc2cccc(C(F)(F)F)c2)c2c(N)ncnc21
Procedure, shortened: as §1

[6] = compound: Cn1cc(CNCC2CCN(c3ncc(C(=O)NO)cn3)CC2)c2ccccc21 [quisinostat]
Procedure, shortened: as §1

[7] = compound: Cn1cncc1[C@@](N)(c1ccc(Cl)cc1)c1ccc2c(c1)c(-c1cccc(Cl)c1)cc(=O)n2C [tipifarnib]
Procedure, shortened: as §1

[8] = compound: NC(=O)Nc1cc(-c2cccc(F)c2)sc1C(=O)N[C@H]1CCCNC1
Procedure, shortened: as §1

[9] = compound: NC(=O)c1cnc(N[C@@H]2CCCC[C@@H]2N)nc1Nc1cccc(-n2nccn2)c1
Procedure, shortened: as §1

[10] = compound: NC1(c2ccc(-c3nc4ccn5c(=O)[nH]nc5c4cc3-c3ccccc3)cc2)CCC1
Procedure, shortened: as §1

UniProt O75607, sequence (O75607 whole entry, looked up): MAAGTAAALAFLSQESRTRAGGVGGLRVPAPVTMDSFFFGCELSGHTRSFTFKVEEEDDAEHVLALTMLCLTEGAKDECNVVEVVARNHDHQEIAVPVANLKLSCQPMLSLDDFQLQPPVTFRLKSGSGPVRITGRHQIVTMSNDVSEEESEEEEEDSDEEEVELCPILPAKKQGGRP
UniProt Q13416, sequence (Q13416 whole entry, looked up): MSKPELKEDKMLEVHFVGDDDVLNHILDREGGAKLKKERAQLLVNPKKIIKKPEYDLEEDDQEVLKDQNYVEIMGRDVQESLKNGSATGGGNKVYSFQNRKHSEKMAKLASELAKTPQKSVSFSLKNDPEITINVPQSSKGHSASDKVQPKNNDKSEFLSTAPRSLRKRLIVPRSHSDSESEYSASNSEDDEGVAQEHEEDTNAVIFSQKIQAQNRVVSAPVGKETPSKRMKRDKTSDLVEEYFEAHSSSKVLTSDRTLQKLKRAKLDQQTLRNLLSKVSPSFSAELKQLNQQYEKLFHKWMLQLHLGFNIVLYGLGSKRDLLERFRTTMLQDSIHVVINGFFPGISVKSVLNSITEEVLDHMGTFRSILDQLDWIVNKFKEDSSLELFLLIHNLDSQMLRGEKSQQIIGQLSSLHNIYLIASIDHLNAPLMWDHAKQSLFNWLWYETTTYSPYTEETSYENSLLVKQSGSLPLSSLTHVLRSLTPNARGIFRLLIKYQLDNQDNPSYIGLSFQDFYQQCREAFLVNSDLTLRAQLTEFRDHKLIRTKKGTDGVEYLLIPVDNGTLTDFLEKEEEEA
UniProt Q9Y5A7, sequence (Q9Y5A7 whole entry, looked up): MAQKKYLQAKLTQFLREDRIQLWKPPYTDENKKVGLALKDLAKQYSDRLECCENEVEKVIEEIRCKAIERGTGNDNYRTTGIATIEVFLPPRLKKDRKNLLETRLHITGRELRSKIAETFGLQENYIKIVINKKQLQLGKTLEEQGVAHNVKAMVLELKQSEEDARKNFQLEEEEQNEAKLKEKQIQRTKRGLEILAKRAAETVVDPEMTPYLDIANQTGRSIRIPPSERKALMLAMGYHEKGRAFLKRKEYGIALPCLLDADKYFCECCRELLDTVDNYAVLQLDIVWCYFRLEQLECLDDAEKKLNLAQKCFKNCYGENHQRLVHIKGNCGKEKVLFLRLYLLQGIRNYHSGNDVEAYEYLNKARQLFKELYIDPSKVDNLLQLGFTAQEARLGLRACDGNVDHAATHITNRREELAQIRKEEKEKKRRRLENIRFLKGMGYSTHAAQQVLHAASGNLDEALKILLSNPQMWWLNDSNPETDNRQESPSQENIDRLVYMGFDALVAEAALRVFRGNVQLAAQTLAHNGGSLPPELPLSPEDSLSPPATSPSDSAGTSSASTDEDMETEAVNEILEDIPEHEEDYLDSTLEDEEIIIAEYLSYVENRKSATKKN
UniProt Q86XI2, sequence (Q86XI2 whole entry, looked up): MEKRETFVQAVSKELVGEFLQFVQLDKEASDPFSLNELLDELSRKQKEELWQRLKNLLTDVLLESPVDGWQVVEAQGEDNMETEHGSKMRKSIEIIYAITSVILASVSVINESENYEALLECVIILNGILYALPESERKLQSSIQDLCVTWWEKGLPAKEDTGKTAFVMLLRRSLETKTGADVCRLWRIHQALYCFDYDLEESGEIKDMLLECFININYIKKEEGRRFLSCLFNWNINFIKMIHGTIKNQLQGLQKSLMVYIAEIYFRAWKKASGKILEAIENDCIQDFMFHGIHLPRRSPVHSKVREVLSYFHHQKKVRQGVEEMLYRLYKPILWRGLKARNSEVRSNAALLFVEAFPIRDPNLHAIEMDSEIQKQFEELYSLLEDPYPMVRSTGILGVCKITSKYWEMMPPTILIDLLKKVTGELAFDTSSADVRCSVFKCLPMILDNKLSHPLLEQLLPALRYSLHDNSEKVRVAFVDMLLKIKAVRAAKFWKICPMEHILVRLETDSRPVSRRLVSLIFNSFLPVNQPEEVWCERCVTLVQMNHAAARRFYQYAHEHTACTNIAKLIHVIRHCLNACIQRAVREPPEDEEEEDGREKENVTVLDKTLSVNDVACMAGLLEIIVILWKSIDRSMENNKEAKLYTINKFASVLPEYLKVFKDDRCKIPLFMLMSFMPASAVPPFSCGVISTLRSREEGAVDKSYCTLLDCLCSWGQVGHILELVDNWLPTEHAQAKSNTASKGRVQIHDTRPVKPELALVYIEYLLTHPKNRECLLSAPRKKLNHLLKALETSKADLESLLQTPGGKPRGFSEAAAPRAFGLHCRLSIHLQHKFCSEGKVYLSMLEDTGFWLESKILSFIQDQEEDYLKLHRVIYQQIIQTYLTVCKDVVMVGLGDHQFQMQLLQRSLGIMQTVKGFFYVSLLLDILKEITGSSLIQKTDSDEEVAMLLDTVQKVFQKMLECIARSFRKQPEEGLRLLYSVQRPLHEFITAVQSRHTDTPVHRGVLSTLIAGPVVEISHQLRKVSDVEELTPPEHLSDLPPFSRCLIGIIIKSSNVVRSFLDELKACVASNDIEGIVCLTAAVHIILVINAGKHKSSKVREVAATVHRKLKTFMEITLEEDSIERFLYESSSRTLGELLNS
UniProt P40261, sequence (P40261 whole entry, looked up): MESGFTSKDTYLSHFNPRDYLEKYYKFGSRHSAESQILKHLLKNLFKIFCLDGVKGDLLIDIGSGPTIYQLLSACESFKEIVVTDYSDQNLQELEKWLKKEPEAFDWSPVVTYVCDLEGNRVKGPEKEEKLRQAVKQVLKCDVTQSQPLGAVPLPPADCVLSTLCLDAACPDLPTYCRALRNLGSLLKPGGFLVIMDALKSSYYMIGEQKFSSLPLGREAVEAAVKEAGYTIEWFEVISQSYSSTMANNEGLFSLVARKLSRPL
UniProt Q9BZD4, sequence (Q9BZD4 whole entry, looked up): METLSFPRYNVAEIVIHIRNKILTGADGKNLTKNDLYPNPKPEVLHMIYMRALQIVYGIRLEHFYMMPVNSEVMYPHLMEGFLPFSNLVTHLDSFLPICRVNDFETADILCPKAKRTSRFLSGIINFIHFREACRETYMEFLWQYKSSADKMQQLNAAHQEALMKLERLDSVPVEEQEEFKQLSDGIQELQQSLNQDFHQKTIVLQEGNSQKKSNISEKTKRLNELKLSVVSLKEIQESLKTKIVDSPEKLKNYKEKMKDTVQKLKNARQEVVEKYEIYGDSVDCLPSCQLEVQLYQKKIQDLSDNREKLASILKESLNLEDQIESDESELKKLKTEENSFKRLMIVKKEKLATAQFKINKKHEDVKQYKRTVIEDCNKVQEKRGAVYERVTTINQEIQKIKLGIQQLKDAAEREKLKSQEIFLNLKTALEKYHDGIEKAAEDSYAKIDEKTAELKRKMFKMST
UniProt Q9ULX3, sequence (Q9ULX3 whole entry, looked up): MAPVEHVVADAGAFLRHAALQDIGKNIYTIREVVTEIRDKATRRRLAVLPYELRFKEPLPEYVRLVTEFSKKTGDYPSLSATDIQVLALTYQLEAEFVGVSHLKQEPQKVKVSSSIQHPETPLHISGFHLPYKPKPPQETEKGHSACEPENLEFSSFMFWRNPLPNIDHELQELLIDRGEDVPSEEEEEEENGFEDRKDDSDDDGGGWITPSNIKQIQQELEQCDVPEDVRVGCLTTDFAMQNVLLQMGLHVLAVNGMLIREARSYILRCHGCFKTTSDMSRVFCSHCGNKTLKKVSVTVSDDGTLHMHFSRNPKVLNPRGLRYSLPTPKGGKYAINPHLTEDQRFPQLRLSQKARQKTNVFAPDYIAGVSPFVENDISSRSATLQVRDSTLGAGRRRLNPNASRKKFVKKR
UniProt Q9Y314, sequence (Q9Y314 whole entry, looked up): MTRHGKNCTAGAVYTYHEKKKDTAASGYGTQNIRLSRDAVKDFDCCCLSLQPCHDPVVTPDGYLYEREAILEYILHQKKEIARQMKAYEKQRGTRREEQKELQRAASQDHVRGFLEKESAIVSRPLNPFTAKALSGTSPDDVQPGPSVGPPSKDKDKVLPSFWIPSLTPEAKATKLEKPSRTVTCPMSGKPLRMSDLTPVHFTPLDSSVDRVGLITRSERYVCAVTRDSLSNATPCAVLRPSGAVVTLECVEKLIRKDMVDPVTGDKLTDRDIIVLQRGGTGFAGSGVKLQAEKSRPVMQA
UniProt Q96IY1, sequence (Q96IY1 whole entry, looked up): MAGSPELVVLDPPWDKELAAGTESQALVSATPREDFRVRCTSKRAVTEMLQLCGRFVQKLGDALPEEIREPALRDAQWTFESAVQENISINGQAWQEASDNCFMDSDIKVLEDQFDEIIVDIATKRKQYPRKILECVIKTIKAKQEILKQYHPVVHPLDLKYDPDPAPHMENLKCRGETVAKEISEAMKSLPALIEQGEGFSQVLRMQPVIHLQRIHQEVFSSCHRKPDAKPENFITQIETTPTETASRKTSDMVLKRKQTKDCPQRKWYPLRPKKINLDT
UniProt Q5VZE5, sequence (Q5VZE5 whole entry, looked up): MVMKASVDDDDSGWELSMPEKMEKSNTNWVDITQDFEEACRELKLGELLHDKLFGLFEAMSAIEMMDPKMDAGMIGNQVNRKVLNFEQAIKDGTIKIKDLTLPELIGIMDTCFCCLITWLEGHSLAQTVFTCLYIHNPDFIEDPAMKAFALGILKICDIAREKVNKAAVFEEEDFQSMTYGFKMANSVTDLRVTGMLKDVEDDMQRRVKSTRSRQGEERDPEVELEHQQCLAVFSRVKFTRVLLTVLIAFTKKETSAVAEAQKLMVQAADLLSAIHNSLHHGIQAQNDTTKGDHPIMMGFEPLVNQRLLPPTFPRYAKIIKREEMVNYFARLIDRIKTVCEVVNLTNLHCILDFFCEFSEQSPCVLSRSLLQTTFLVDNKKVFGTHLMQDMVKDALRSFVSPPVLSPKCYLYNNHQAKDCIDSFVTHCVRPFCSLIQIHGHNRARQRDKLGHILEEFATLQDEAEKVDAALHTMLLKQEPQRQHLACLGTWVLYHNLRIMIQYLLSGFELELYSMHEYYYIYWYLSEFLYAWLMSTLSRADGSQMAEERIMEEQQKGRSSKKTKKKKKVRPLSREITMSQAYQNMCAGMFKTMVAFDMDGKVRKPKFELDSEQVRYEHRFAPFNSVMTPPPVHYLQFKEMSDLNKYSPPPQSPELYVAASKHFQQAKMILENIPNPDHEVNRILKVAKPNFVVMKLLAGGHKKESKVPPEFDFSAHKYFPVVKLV

| Target | log2 fold change [1] | log2 fold change [2] | log2 fold change [3] | log2 fold change [4] | log2 fold change [5] | log2 fold change [6] | log2 fold change [7] | log2 fold change [8] | log2 fold change [9] | log2 fold change [10] |
| --- | --- | --- | --- | --- | --- | --- | --- | --- | --- | --- |
| MTA3 (UniProt Q9BTC8) | 0.034 | -0.059 | -0.005 | -0.019 | -0.017 | -0.061 | 0.009 | 0.03 | 0.005 | -0.047 |
| NAA35 (UniProt Q5VZE5) | -0.019 | 0.014 | -0.005 | 0.009 | 0.01 | -0.075 | 0.034 | 0.001 | -0.035 | 0.016 |
| NEK9 (UniProt Q8TD19) | -0.024 | 0.13 | -0.002 | 0.007 | 0.001 | -0.042 | -0.018 | 0.033 | 0.003 | -0.026 |
| MYH11 isoform 2 (UniProt P35749) | -0.072 | -0.022 | -0.043 | -0.011 | 0.014 | 0.099 | -0.045 | -0.029 | 0.013 | -0.032 |
| OSBPL6 isoform 5 (UniProt Q9BZF3) | 0.281 | 0.018 | -0.082 | -0.045 | 0.036 | -0.07 | -0.003 | 0.122 | 0.007 | -0.238 |
| OSBP (UniProt P22059) | -0.073 | 0.005 | -0.221 (active) | -0.015 | -0.011 | 0 | 0.042 | 0.012 | 0.031 | 0.04 |
| NF1 (UniProt P21359) | -0.021 | 0.053 | 0.007 | -0.039 | 0.024 | -0.059 | 0.018 | 0.041 | 0.016 | -0.016 |
| ORC2 (UniProt Q13416) | 0 | 0.009 | -0.036 | -0.014 | -0.004 | -0.016 | 0.004 | 0.095 | -0.004 | -0.029 |
| NFAT5 isoform 5 (UniProt O94916) | -0.012 | -0.07 | 0.008 | 0.046 | -0.014 | -0.172 | -0.032 | 0.031 | 0.018 | 0.039 |
| NUP188 (UniProt Q5SRE5) | 0.025 | -0.003 | -0.074 | -0.002 | 0.055 | -0.024 | -0.047 | 0.043 | 0.03 | 0.009 |
| NFATC2 (UniProt Q13469) | -0.001 | -0.052 | -0.033 | 0.061 | -0.001 | -0.133 | -0.021 | 0.024 | -0.025 | -0.023 |
| NOB1 (UniProt Q9ULX3) | 0.018 | -0.026 | 0.004 | -0.066 | 0.044 | 0.041 | 0 | 0.043 | -0.018 | 0.058 |
| NQO1 (UniProt P15559) | 0.051 | -0.031 | 0.244 | 0.022 | -0.104 | 0.021 | 0.042 | 0.042 | -0.027 | 0.056 |
| NUMBL (UniProt Q9Y6R0) | 0.038 | -0.013 | -0.041 | -0.12 | 0.219 | 0.04 | -0.06 | -0.415 (active) | -0.055 | -0.046 |
| NUB1 (UniProt Q9Y5A7) | -0.021 | 0.025 | -0.03 | 0.028 | 0.014 | 0.035 | 0.003 | 0.018 | 0.004 | -0.002 |
| N4BP2 (UniProt Q86UW6) | 0.026 | 0.036 | -0.024 | -0.043 | 0.061 | -0.001 | -0.061 | 0.037 | -0.018 | -0.048 |
| OSBP2 (UniProt Q969R2) | -0.053 | -0.038 | -0.089 | -0.025 | -0.002 | -0.184 | -0.053 | 0.052 | 0.075 | 0.026 |
| NDUFA4 (UniProt O00483) | 0.062 | 0.058 | 0.043 | 0.16 | -0.007 | 0.104 | 0.031 | -0.065 | 0.08 | 0.019 |
| NUP205 (UniProt Q92621) | -0.014 | 0.004 | -0.04 | 0.008 | 0.04 | -0.041 | -0.027 | 0.052 | 0.047 | -0.012 |
| NNMT (UniProt P40261) | -0.044 | -0.01 | 0.058 | 0.03 | 0.003 | -0.145 | -0.008 | 0.004 | 0.035 | -0.033 |
| NUF2 (UniProt Q9BZD4) | -0.011 | 0.002 | -0.044 | -0.005 | 0.017 | -0.012 | 0.003 | 0.061 | 0.013 | -0.014 |
| MTFP1 (UniProt Q9UDX5) | 0.044 | -0.021 | 0.069 | 0.043 | 0.008 | 0.133 | -0.014 | 0.02 | -0.103 | -0.004 |
| NCAPG2 (UniProt Q86XI2) | -0.002 | -0.035 | -0.078 | -0.024 | -0.015 | -0.092 | 0.003 | 0.061 | 0.045 | -0.031 |
| MVB12A (UniProt Q96EY5) | -0.025 | -0.05 | 0.006 | 0.008 | 0.04 | 0.033 | 0.032 | 0.022 | -0.009 | 0.036 |
| NIPSNAP3A (UniProt Q9UFN0) | 0.001 | 0.016 | 0.028 | 0.008 | -0.054 | -0.053 | 0.015 | 0.007 | -0.052 | -0.025 |
| MRPS18A isoform 2 (UniProt Q9NVS2) | 0.031 | -0.022 | -0.054 | -0.033 | 0.006 | -0.012 | -0.026 | 0.036 | 0.014 | -0.065 |
| NSL1 (UniProt Q96IY1) | -0.018 | 0.005 | -0.01 | -0.014 | 0 | -0.009 | 0.024 | -0.003 | 0.01 | -0.007 |
| NOSIP (UniProt Q9Y314) | 0.005 | 0.009 | -0.018 | 0.027 | -0.019 | -0.151 | -0.021 | 0.003 | -0.015 | 0.006 |
| NPM3 (UniProt O75607) | -0.039 | -0.012 | 0.065 | 0.049 | 0.024 | -0.024 | -0.027 | 0.019 | 0.03 | -0.029 |
| NCOR1 (UniProt O75376) | 0.006 | 0.012 | -0.031 | -0.019 | 0.008 | -0.064 | -0.046 | 0.021 | 0.029 | 0.003 |
